Rows were chosen to be rich in hits. Some 31% of all compounds tested hit in one or more screens of this group.
CYP2C19 inhib: blockers of cytochrome P450 2C19 activity – biochemical, luminescence, ADME assay, primary screen | CYP2C19 Supersomes, luciferin-H EGE luminescence, 30 min | inhibition, % at 5 µM | 21% of 96,000 active;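 active means CYP2C19 inhibition above a set limit at 5 µM in the primary screen, cut at about 50% in these data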
Target sequence (P33261 whole entry, looked up): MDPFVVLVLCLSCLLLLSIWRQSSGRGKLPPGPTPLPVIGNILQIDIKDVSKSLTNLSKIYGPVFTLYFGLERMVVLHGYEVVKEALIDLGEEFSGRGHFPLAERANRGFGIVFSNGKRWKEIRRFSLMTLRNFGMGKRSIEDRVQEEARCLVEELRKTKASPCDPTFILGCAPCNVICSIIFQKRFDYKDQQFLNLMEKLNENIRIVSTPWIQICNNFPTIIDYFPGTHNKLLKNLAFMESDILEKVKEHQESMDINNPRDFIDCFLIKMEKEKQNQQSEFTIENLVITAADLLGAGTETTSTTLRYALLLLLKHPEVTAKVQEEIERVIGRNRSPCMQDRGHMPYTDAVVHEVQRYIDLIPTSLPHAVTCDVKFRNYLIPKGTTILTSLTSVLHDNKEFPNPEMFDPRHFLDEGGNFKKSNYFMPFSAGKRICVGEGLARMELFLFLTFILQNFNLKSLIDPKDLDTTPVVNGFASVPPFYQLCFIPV
CYP2C9 act: human CYP2C9 activators, primary screen, biochemical, luminescence; activation factor at 5 µM; recombinant CYP2C9, luciferin-H conversion; hits give high values; factor 1 = untreated enzyme, 0 = blocked; Cytochrome P450 2C9 (Homo sapiens), P11712; 1.4% of 96,000 active;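 active means activation factor of 2 or more for CYP2C9 at a 5 µM dose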
CYP2C9 inhib: blockers of cytochrome P450 2C9 activity – biochemical, luminescence, ADME assay, primary screen; P11712; inhibition, % at 5 µM; 20% of 96,000 active; CYP2C9 Supersomes, luciferin-H conversion;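 active means blocking of liver enzyme CYP2C9 beyond about 50% at 5 µM, limit read from the data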
CYP2C19 activ: human CYP2C19 activators, primary screen, biochemical, luminescence; 96,000 tested, under 10 active; recombinant CYP2C19, luciferin-H EGE luminescence; hits give high values; 0 = fully inhibited enzyme, 1 = untreated enzyme; activation factor at 5 µM;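 active means activation factor of at least 2 at 5 µM in the primary screen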
PLAP activator: PLAP enzyme activators, biochemical, luminescence, HTS; Alkaline phosphatase, placental type (Homo sapiens), P05187; purified PLAP enzyme, luminescent substrate read-out; hits give high values; activation fold at 20 µM; 1.2% of 96,000 active; AID 696, 2007; in the data active means activation fold above about 2
Of the large screens only hits and unclear results are named; the others gave an inactive call.

CC(=O)Nc1ccc(-c2csc(NC(=O)c3ccc(C)o3)n2)cc1	CYP2C19 inhib 52.3
O=C1CCCN1CCCNCC(=O)N1c2ccccc2Sc2ccccc21	none
O=C(CCC(=O)NNC(=O)Nc1ccc(Cl)cc1)NCc1ccccc1	none
CSc1ccc(/C=C/C(=O)c2ccc(NC(C)=O)cc2)cc1	CYP2C19 inhib 51
CC1(C)Cc2c(c(N3CCOCC3)nc3sc(C(=O)N4CCCCC4)c(N)c23)CO1	none
Cc1ccc2oc(=O)c3cnn(CC(=O)NC4CCCCC4C)c3c2c1 (configuration not stated)	none
CCC(Oc1ccccc1)C(=O)Nc1ccccn1 (configuration not stated)	CYP2C19 inhib 74.8
O=C(NCC1CCCO1)c1onc(CSc2cccc(Cl)c2)c1C(=O)O (configuration not stated)	CYP2C9 inhib 54.7
Cn1c(=O)c2[nH]c(CNCc3ccccc3Cl)nc2n(C)c1=O	PLAP activator 2.9
CCOC(=O)C1CCCN(C(=O)c2ccc(OCC)cc2)C1 (configuration not stated)	none
CCn1c(N2CCN(CC(=O)c3c[nH]c4ccccc34)CC2)nc2c1c(=O)[nH]c(=O)n2C	CYP2C9 inhib 54.0
N=c1n(CCN2CCCCC2)c2ccccc2n1CC(O)c1cccc(Br)c1 (configuration not stated)	PLAP activator 2
CSc1nc(Cl)c(Cc2ccc(OC(C)C)cc2)c(N2CCOCC2)n1	CYP2C9 inhib 62
COc1ccc(C(C(=O)NC2CCCCC2)N(CC2CCCO2)C(=O)CNC(=O)c2ccco2)cc1 (configuration not stated)	none
CCOC(=O)C1=C(C)NC(C)=C(C(=O)OCC)C1C(=O)OCC(=O)NC(C)C	CYP2C19 inhib 84, CYP2C9 inhib 85
Cn1c(=O)c2[nH]c(CN3CCN(Cc4ccccc4)CC3)nc2n(C)c1=O	none
COc1cc2c(cc1OC)C(c1ccccc1O)N(C1CC(=O)N(c3ccccc3)C1=O)CC2 (configuration not stated)	none
COc1cccc(C2=NOC(C(=O)Nc3ccccc3SC)C2)c1 (configuration not stated)	CYP2C19 inhib 63, CYP2C9 act 2.5
COc1ccccc1OC(=O)c1ccc(SC)cc1OC	none
Cc1ccc(N(CC(=O)NCc2ccc(F)cc2)S(=O)(=O)c2cccs2)cc1	CYP2C19 inhib 99.1, CYP2C9 inhib 62.7
O=C(NCCCN1CCOCC1)C1CCC(=O)N1C1CCCCC1 (configuration not stated)	none
COCCNC(=O)CN1CCN(Cc2cccc(Cl)c2)C1=O	none
CCc1ccc(NC(=O)CSc2nc3cc(C(=O)OC)ccc3c(=O)n2CC2CCCO2)cc1 (configuration not stated)	none
COc1ccc(OC)c(NC(=O)C(CC(C)C)NC(=O)C2CCCCC2)c1 (configuration not stated)	none
O=C(c1cccc(Br)c1)N1CCCC1	none
COc1ccc(/C=N/NC(=O)c2ccoc2C)cc1COc1c(C)cccc1C	none
CCn1c(SC/C=C/c2ccccc2)nnc1-c1cccs1	CYP2C19 inhib 99.2, CYP2C9 inhib 81.7
CCN(CC)CCN1C(=O)c2ccccc2NC1c1cccc(F)c1 (configuration not stated)	none
CCOC(=O)C1CCCN(C(=O)C2CCCN(S(C)(=O)=O)C2)C1 (configuration not stated)	none
O=C1c2ccccc2C(=O)N1CCSc1n[nH]c(=S)s1	CYP2C9 inhib 81.6
O=C(c1ccccc1C(=O)N1CCN(c2ccc(F)cc2)CC1)N1CCN(c2ccc(F)cc2)CC1	CYP2C19 inhib 54.0, CYP2C9 inhib 87.8
CC(C)(C)Nc1nc(SCc2ccccc2)nc(N2CCOCC2)n1	CYP2C19 inhib 74.7, CYP2C9 inhib 96.6
Cc1ccc2c(c1)c(C)c(C)n2CC(O)Cn1nc(C)cc1C (configuration not stated)	CYP2C19 inhib 96.6, CYP2C9 inhib 77.0
COc1cc(NC(=O)C2CCCN2C(=O)C2CCC(C)CC2)cc(OC)c1OC (configuration not stated)	none
Cn1c(=O)c2c(-c3ccccc3)n(-n3cnnc3)cc2n(C)c1=O	none
COC(=O)c1ccc(Sc2nnnn2-c2ccccc2)c([N+](=O)[O-])c1	CYP2C19 inhib 65.7
Cc1noc(C)c1S(=O)(=O)N(CCc1ccccc1)Cc1ccccc1	CYP2C9 inhib 76.2
CCOc1ccc(-c2nnc3ccc(SCC(=O)NCc4ccco4)nn23)cc1	none
CN(C)c1ccc(/C(=N\O)c2ccccc2)cc1	CYP2C19 inhib 73
CCOC(=O)N1CCC(Nc2c(NCCCN(CC)Cc3ccccc3)c(=O)c2=O)CC1	none
COc1ccccc1NC(=O)CSc1nc(C)c2c(c1C#N)CCCC2	none
